High-throughput results from PubChem.
IDH1 R132H inh = human IDH1 R132H inhibition. AID 602179. Potency, µM (highest dose often 76.6 µM), for inactives: top-dose activity change, negative = inhibition, actives largely listed as inhibitors. 390,000 tested, 0.093% active. O75874. IDH1-R132H enzyme, NADPH consumption, diaphorase/resazurin fluorescence; note: potency is the fitted concentration of half-maximal effect; % is set by controls: 0 for no effect and ±100 for the full control effect; nearly all actives have a fitted effect of over 65% in size
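IDH1-R132H (0.5 ug/mL) preincubated 30 min with compound, then NADPH (0.016 mM) and alpha-KG (2 mM) added; 80 min at RT, pH 7.5. Remaining NADPH coupled via diaphorase/resazurin to fluorescence (540/590 nm); concentration-response curves normalized to no-enzyme control.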
rTrxR1 inhibitor = inhibitors of rat thioredoxin reductase 1; O89049; recombinant rTrxR1, NADPH fluorescence consumption, selenite substrate; Potency, µM (series often up to 114 µM), without a hit: top-dose activity change, negative = inhibition, actives largely listed as inhibitors; 390,000 tested, 1% active; note: potency is the fitted concentration of half-maximal effect; % is set by controls: 0 for no effect and ±100 for the full control effect; nearly all actives have a fitted effect of over 65% in size
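Rat TrxR1 (90 nM in the dispensed reagent) was pre-reduced with 400 uM NADPH for 5 min at room temperature, then incubated with compound for 15 min. After 400 uM selenite was added, NADPH fluorescence (Ex 340/Em 450 nm) was followed for 8 min.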
12-LOX inh = blocks human arachidonate 12S-lipoxygenase; purified 12hLO, xylenol orange hydroperoxide absorbance; Potency, µM (top dose mostly 108 µM), inactives show at the highest dose activity change, negative = inhibition, usual class: inhibitors; 580,000 tested, 1.1% active; AID 1671190; note: potency is the fitted concentration of half-maximal effect; % is set by controls: 0 for no effect and ±100 for the full control effect
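Purified human 12hLO (150 nM final) in 25 mM Hepes, 0.01% Triton X-100, pH 7.0 was preincubated 15 min at room temperature with compound. Then 40 uM arachidonic acid was added, 30 min. Hydroperoxide was read by Fe-XO absorbance ratio 573/405 nm.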
TrxR1 substrate = is turned over as a substrate by rat TrxR1 | 390,000 tested, 0.01% active | Potency, µM (top dose mostly 114 µM), for inactives: at the highest dose activity change, negative = substrate turnover | O89049 | purified TrxR1 substrate turnover, NADPH consumption readout; note: potency is the fitted concentration of half-maximal effect; % is set by controls: 0 for no effect and ±100 for the full control effect; nearly all actives have a fitted effect of over 50% in size
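Rat TrxR1, dispensed at 90 nM, was prereduced with 400 uM NADPH (final) for 5 min at ~22 deg C, then incubated with compound 15 min before 400 uM selenite. A first-read NADPH fluorescence drop versus no-compound background flagged substrates.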
GRP78 ERSR act = induces the endoplasmic reticulum stress response in human glioma cells; U87-MG GRP78 promoter luciferase reporter, 16 h; 420,000 tested, 0.02% active; Potency, µM, for the others: at the highest dose activation, hits mostly activators; note: potency is the fitted concentration of half-maximal effect; series mostly up to about 76 µM; % of control where 0% means no effect; nearly all actives have a fitted effect of over 35% in size
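Stably transfected U87-MG human glioma cells carrying a GRP78-based luminescent sensor were seeded at 1000 cells/well, pin-dosed with compounds and incubated 16 h. Luciferase reagent was then added, and end-point luminescence was read after 10 min at room temperature.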
Apoferritin bind = binds horse apoferritin like a general anesthetic | Potency, µM (highest dose often 77.5 µM), inactives show at the highest dose activity change, negative = displacement, most hits filed as inhibitors | P02791 | AID 485281 | 350,000 tested, 0.074% active | apoferritin/1-aminoanthracene competitive binding, fluorescence; note: potency is the fitted concentration of half-maximal effect; % is set by controls: 0 for no effect and ±100 for the full control effect; nearly all actives have a fitted effect of over 20% in size
Target sequence (P02791 2-175 limits assumed): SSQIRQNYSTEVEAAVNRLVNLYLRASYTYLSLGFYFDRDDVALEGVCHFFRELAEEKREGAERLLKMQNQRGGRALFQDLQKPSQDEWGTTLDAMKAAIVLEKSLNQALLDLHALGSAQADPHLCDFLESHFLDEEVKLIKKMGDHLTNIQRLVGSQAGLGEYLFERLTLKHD
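Probe: 1-aminoanthracene (50% saturated, PBS). Protein: horse-spleen apoferritin, 10 uM. Incubation: 10 min, room temperature. Detection: 380 nm excitation, 535 nm emission. Analysis: normalized response, four-parameter Hill.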
IDH1 autofl = autofluorescence interference, mutant IDH1 hit counter-screen. shares compounds with IDH1 R132H inh. Resorufin detection reagent fluorescence interference, cell-free. inhibition of signal, % at 51.2 µM. 750 tested, under 10 active;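 note: 0% = wells with normal resorufin and full inhibition = wells lacking resorufin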
IDH1 WT = selectivity of mutant IDH1 inhibitors: human wild-type IDH1; Potency, µM (top dose mostly 115 µM), inactives show at the highest dose activity change, negative = inhibition, actives largely listed as inhibitors; shares compounds with IDH1 R132H inh; WT IDH1 enzyme, NADPH diaphorase/resazurin fluorescence; 750 tested, 9% active;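 note: potency is the fitted concentration of half-maximal effect; 0% = full WT IDH1 enzyme control and full inhibition = no enzyme wells; nearly all actives have a fitted effect of over 55% in size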
mIDH1 confirm = confirmation of human mutant IDH1 inhibitors; Potency, µM (doses to about 76.6 µM), for the others: at the highest dose activity change, negative = inhibition, usual class: inhibitors; 750 tested, 83% active; IDH1 R132H enzyme, NADPH diaphorase/resazurin fluorescence; AID 624002; shares compounds with IDH1 R132H inh; note: potency is the fitted concentration of half-maximal effect; nearly all actives have a fitted effect of over 50% in size
Numbers without * were called inactive; ? = inconclusive; . = no result shown; [ ] = another dose, or the depositor's remark. Only some compounds are listed: those with a hit (about 1.7% of all), similar ones and a draw of the others. Calls come from the whole dose curve; as a rule, active = well fitted curve in the direction sought with a large enough effect; inconclusive = small, poorly fitted or top-dose-only effect, or another doubt; inactive = no such curve, though single readings can be large; an effect the other way counts as inactive or inconclusive.

SMILES	IDH1 R132H inh	rTrxR1 inhibitor	12-LOX inh	TrxR1 substrate	GRP78 ERSR act	Apoferritin bind	IDH1 autofl	IDH1 WT	mIDH1 confirm
O=c1c2ccccc2nc(-c2ccccc2)n1-c1ccccc1	2%	29%	0%	0%	-3%	2%	.	.	.
C=C1C(=O)O[C@@H]2C[C@@H](C)[C@@H]3C=CC(=O)[C@@]3(C)[C@@H](OC(=O)CC(=O)O[C@H]3[C@@H]4C(=C)C(=O)O[C@@H]4C[C@@H](C)[C@@H]4C=CC(=O)[C@]43C)[C@H]12	?	?	?	3%	-12%	-9%	9	-10%	?
CCOc1ccccc1Oc1coc2cc(OC(=O)c3ccco3)ccc2c1=O	?	15%	-4%	18%	-1%	-5%	-9	1%	28µM*
COc1ccc(-c2c3c(=O)n(C)c(=O)n(C)c3c3n2-c2ccccc2NC3c2ccccc2OC)cc1 (stereo not drawn)	45µM*	7%	15%	-5%	-1%	-3%	0	3%	6.3µM*
O=C1NC(=O)N(c2ccc3c(c2)OCO3)C(=O)/C1=C/c1ccc(N2CCCC2)o1	4%	?	-17%	?	-3%	-21%	.	.	.
NC(N)=NCCCCCCCCCCN=C(N)N	.	.	-1%	.	-1%	1%	.	.	.
Cc1nc(-c2ccc(C(F)(F)F)cc2)cc([C@H]2CN3CC[C@H]2C[C@@H]3CNC(=O)C(C)(C)C)n1	.	.	26%	.	.	.	.	.	.
O=c1[nH]c(O)c(/C=C2/C=CC(c3cc(Cl)ccc3Cl)=N2)c(=O)[nH]1	29µM*	2%	-8%	0%	-2%	-7%	3	45µM*	11µM*
CN1C(=O)/C(=C\c2ccc(N3CCCCCC3)cc2)C(=O)NC1=S	46µM*	20µM*	0%	-2%	-5%	-14%	-12	-4%	22µM*
Cc1ccc(C[n+]2c(-c3ccc(C)cc3)cc(-c3ccc(C)cc3)cc2-c2ccc(C)cc2)cc1	40µM*	7%	.	63%	-10%	.	0	12%	22µM*
CCCCOc1ccc(C(C)=O)cc1Cc1c(O)[nH]c(=S)[nH]c1=O	-5%	39%[2.29 µM]	13%	-1%	1%	-8%	.	.	.
O=C1NC(=O)C(=Cc2ccc(-c3ccc(Cl)cc3)o2)C(=O)N1	?	-60%	.	7%[57.1 µM]	0%	-20%	3	2%	40µM*
